HepG2 viability = qHTS for Inhibitors of TGF-b: Cytotox Counterscreen | HepG2 CAGA-GFP viability, ATP luminescence, 18 h | Potency, µM (titrated, usually from 46.1 µM), usual class: cytotoxic | 0.76% of 410,000 active | AID 588856, 2011
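CellTiter-Glo luminescence gave cytotoxicity after 18 hours at 37 degrees C. The cells were HepG2 CAGA-GFP in 1% FBS DMEM, stimulated with 500 pg/mL TGF-beta after compound addition. %Activity was normalised to no-cell wells (complete cell-killing) and DMSO (no toxicity), and curves were fitted and classified.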
TDP1 cell CPT = qHTS for Inhibitors of human tyrosyl-DNA phosphodiesterase 1 (TDP1): qHTS in cells in presence of CPT | chicken DT40 Tdp1-/-;hTDP1 cells + 20 nM CPT, ATP luminescence, 48 h | Potency, µM (titrated, usually from 46.2 µM), actives largely listed as inhibitors | 12% of 420,000 active | AID 686979, 2013; also: nearly all actives have a fitted effect of over 55% in size
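Chicken DT40 Tdp1-/- cells stably complemented with human TDP1 were seeded at 400 cells/well in medium containing 20 nM camptothecin, exposed to pin-transferred compounds, and grown at 37 °C for at least 48 hr. Viability was read as ATP luminescence.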
DT40 TDP1 no CPT = qHTS for Inhibitors of human tyrosyl-DNA phosphodiesterase 1 (TDP1): qHTS in cells in absence of CPT; DT40 Tdp1-/- hTDP1 cells, no CPT, ATP luminescence, 48 h; Potency, µM (top dose mostly 46.2 µM), hits mostly inhibitors; 15% of 420,000 active; also: nearly all actives have a fitted effect of over 55% in size
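Compound effects on proliferation are scored in DT40 Tdp1-/-;hTDP1 cells in the absence of CPT. ATP levels (CellTiter-Glo luminescence) are recorded after a ≥48 hr, 37 °C incubation.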
IL-1B inflam inh = qHTS for Inhibitors of Inflammasome Signaling: IL-1-beta AlphaLISA Primary Screen; activity change, % at 57.5 µM; THP-1 LPS/ATP IL-1B secretion, AlphaLISA, 16 h; active compounds read low; AID 743279, 2014; 4.7% of 360,000 active; in the data active = activity change below about -50%; inconclusive = mostly about -30% to -49%
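Secreted IL-1B measured by AlphaLISA bead assay after 16 h compound exposure of THP-1 cells; compounds (final up to 57.5 uM) added 1 h before LPS (250 ng/mL) and ATP (1.25 mM) stimulation; lower signal means less secretion.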
TGFb inhibitor = qHTS for Inhibitors of TGF-b | AID 588855, 2011 | Potency, µM (highest dose often 46.1 µM), hits mostly inhibitors | HepG2 CAGA-GFP TGF-b/SMAD3 reporter, GFP fluorescence, 18 h; TGF-beta stimulated, 500 pg/mL final | 1.2% of 410,000 active; also: nearly all actives have a fitted effect of over 65% in size
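Inhibition was scored as loss of TGF-beta-induced (500 pg/mL final, 18 hours, 37 degrees C) GFP in HEPG2 cells carrying a CAGA-GFP reporter, in DMEM with 1% FBS. Well GFP was summed per cell; Activity was normalised to unstimulated and stimulated DMSO wells, then concentration-response fitting.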
TDP1 block = qHTS Assay for Inhibitors of Tyrosyl-DNA Phosphodiesterase (TDP1). recombinant TDP1, AlphaScreen DNA substrate cleavage. 0.28% of 350,000 active. Tyrosyl-DNA phosphodiesterase 1 (Homo sapiens), Q9NUW8. Potency, µM (doses to about 130 µM), most hits filed as inhibitors; also: nearly all actives have a fitted effect of over 40% in size
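Enzyme-compound mixtures sat 15 min at room temperature, followed by a 5 min reaction with 15 nM final substrate and 10 min with AlphaScreen beads. Recombinant human Tdp1 was used at 1 nM final.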
A number is an active result; n = inactive; u = inconclusive; x = no result given; [ ] = remark or other dose. Shown are actives, neighbours in structure and some others; about 18% of the full set was active somewhere. Unless noted, calls follow the shape of the dose curve; as a rule, active = well fitted curve in the direction sought with a large enough effect; inconclusive = small, poorly fitted or top-dose-only effect, or another doubt; inactive = no such curve, though single readings can be large; an effect the other way counts as inactive or inconclusive.

SMILES	HepG2 viability	TDP1 cell CPT	DT40 TDP1 no CPT	IL-1B inflam inh	TGFb inhibitor	TDP1 block
CCn1c2ccccc2c2nc3ccccc3nc21	n	u	18µM	n	n	n
COc1ccccc1NS(=O)(=O)c1ccc2oc(SCC(C)=O)nc2c1	n	n	u	n	n	n
CC1=C(C(=O)N2CCCCCC2)CC(CC(=O)NCC2CCCCC2)C(=O)N1Cc1ccc(F)cc1 (stereo not given)	x	23µM	u	n	x	x
COC(=O)COc1ccc(S(=O)(=O)NCc2ccco2)cc1Cl	n	n	n	n	n	n
COC(=O)Cn1c(=O)c2c(nc3n2CCCN3CCc2ccccc2)n(C)c1=O	n	n	u	n	n	x
CCc1nnc(NC(=O)c2ccc(S(=O)(=O)N3CCCC(C)C3)cc2)s1 (stereo not given)	n	n	n	n	n	n
CCOc1ccccc1CN1CCN(Cc2ccc(C)o2)C(CCO)C1 (stereo not given)	n	n	u	n	u	n
CCc1ccccc1N(C)S(=O)(=O)c1ccc(-c2cc(C)no2)s1	n	2.06µM	1.3µM	n	u	n
Cc1ccc(Cl)cc1NC(=O)C1CCCN(S(C)(=O)=O)C1 (stereo not given)	n	n	n	n	n	n
COc1ccc(CNS(=O)(=O)c2csc(C(N)=O)c2)cc1OC	n	n	n	n	n	n
Nc1cnc(Nc2ccc(Br)cc2)nc1N	n	u	15µM	n	n	n
CCN1CCN(CCCOc2ccccc2-c2ccccc2)CC1	n	u	u	n	n	n
CNC(=O)c1[nH]cnc1C(=O)N[C@@H](Cc1ccccc1)C(=O)OC(C)(C)C	n	u	n	n	n	n
COc1ccc(-n2nc(C(=O)NCC(=O)N3CCN(C)CC3)c3ccccc3c2=O)cc1	n	n	n	n	n	n
COc1ccc(C2(O)CCN(CC(=O)Nc3nc(-c4ccccc4)cs3)CC2)cc1	n	u	u	-98	u	n
O=C(/C=C/c1ccccc1)c1c[nH]c2ccccc12	n	n	n	u	n	x
Cc1cc(C)c(NC(=O)C2CCN(c3nn4c(=O)cc(C)nc4s3)CC2)c(C)c1	n	u	n	x	u	n
COc1cc(=O)n2c(c1C(=O)N(C)Cc1cscn1)CCN(C(=O)c1ccc(C)cc1C)CC2	x	n	n	x	x	x
COc1ccccc1CN(C)C(=O)c1ccccc1SCC(=O)N1CCCC1	n	u	n	n	n	n
CCNC(=S)Nc1ccc2c(c1)c(=O)n(C)n2-c1cc(C)cc(C)c1	n	u	u	n	n	x
COc1ccc(S(=O)(=O)NCC(=O)N(Cc2ccco2)C(C(=O)NC(C)(C)C)C(C)C)cc1 (stereo not given)	n	n	n	n	n	x
c1ccc(-c2nc(-c3ccccn3)no2)cc1	10µM	16µM	u	n	n	n
O=[N+]([O-])c1ccc(/C=N/Nc2ncccc2[N+](=O)[O-])s1	5.01µM	1.46µM	1.3µM	n	n	x
Cc1ccc(NC(=O)Nc2nnc(SCC(=O)N3CCC(C)CC3)s2)cc1	n	u	23µM	x	u	n
CC(=O)c1cccc(NC(=O)c2nc(-c3ccccc3)n(-c3ccccc3)n2)c1	n	21µM	10µM	x	n	n
Cc1ccc(S(=O)(=O)N(C)C[C@H]2Oc3cc(C#Cc4ccccc4)ccc3S(=O)(=O)N([C@H](C)CO)C[C@@H]2C)cc1	n	10.3µM	9.2µM	n	n	x
COc1cc(C(O)c2nc(-c3cncnc3)cs2)ccc1F (stereo not given)	n	n	n	n	n	x

High-throughput results as filed in PubChem BioAssay.
